Results filed as inconclusive are left out. Activity calls are given as the source filed them. Unless noted, calls come from the whole dose curve; as a rule, active = well fitted curve in the direction sought with a large enough effect in the repeat runs; inconclusive = weak or mixed curves; inactive = no such curve, though single readings can be large; an effect the other way counts as inactive or inconclusive.
Tests used:
[1] = qHTS assay to identify small molecule agonists of the sonic hedgehog signaling (Shh) pathway (AID 1259368; calls by dose curve;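 note: NIH/3T3-derived 3T3Gli1-Luc cells carrying a stable Gli1-driven firefly luciferase reporter; series mostly up to about 92 µM; nearly all actives have a fitted effect of over 15% in size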)
How it was run: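 Quantitative high-throughput format using a Gli1-driven firefly luciferase reporter line derived from NIH/3T3 cells. After a 24 hr compound treatment at 37 C and 5% CO2, luminescence reported Gli1 response element activity.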

[2] = qHTS assay to identify small molecule antagonists of the sonic hedgehog signaling (Shh) pathway (AID 1259369; calls by dose curve; note: nearly all actives have a fitted effect of over 45% in size)
How it was run: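 Stable Gli1-Luc reporter NIH/3T3 clone; quantitative HTS in stimulated mode with conditioned medium. Luminescence measured after 24hr compound treatment at 37 C.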

[3] = target: Estrogen receptor beta (Homo sapiens) (UniProt Q92731); experiment: qHTS assay to identify small molecule agonists of the estrogen receptor beta (ER-beta) signaling pathway (AID 1259377; active = well fitted activation curve with a large enough effect in the signal ratio in the repeat runs, not every such curve was filed as active; the % refers to the signal ratio)
How it was run: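 ER-beta-UAS-bla HEK293T (GripTite) cells carrying a UAS-driven beta-lactamase reporter, in medium with 2% charcoal-stripped FBS, were exposed to compounds for 16 hr at 37C; LiveBLAzer B/G FRET substrate was then added and fluorescence read after 2 hours at room temperature.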

[4] = qHTS assay to identify small molecule agonists of the androgen receptor (AR) signaling pathway in the presence of an antagonist - cell viability counter screen (AID 1259379);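 note: MDA-kb2 human breast cancer cells carrying an MMTV luciferase reporter; series mostly up to about 92 µM; nearly all actives have a fitted effect of over 25% in size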
How it was run: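 Nilutamide-containing (3.0uM final) MDA-kb2 cultures, 3,000 cells/well, were treated with compounds across 15 concentrations. After 16 hr at 37C with no CO2, cell viability was determined by CellTiter-Fluor fluorescence in the luciferase assay wells.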

[5] = qHTS assay to identify small molecule agonists of the estrogen receptor beta (ER-beta) signaling pathway - cell viability counter screen (AID 1259380); note: nearly all actives have a fitted effect of over 30% in size
How it was run: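 Steps: plate ER-beta-UAS-bla HEK293T cells, rest 6 hr; add compounds in DMSO; incubate 16 hr at 37C, 5% CO2; add FRET substrate 2 hr; add CellTiter-Glo, wait 30 min at room temperature; read luminescence.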

[6] = qHTS assay to identify small molecule antagonists of the estrogen receptor beta (ER-beta) signaling pathway - cell viability counter screen (AID 1259382); note: series mostly up to about 92 µM; nearly all actives have a fitted effect of over 55% in size
How it was run: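 Viability is scored by CellTiter-Glo luminescence (30 min, room temperature) in ER-beta-UAS-bla HEK293T wells already read for reporter fluorescence. Compound exposure lasts 16 hr at 37C alongside 1nM 17-beta-estradiol in charcoal-stripped serum medium.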

[7] = target: Thyrotropin receptor (Homo sapiens) (UniProt P16473); experiment: qHTS assay to identify small molecule antagonists of the thyroid stimulating hormone receptor (TSHR) signaling pathway (AID 1259385; calls by dose curve; note: nearly all actives have a fitted effect of over 20% in size)
How it was run: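 TSHR-HEK293 cells (800/well) plated 18 h, then compounds with Ro20-1724 and TSH at 1.5 ng/mL final, 30 min at room temperature. cAMP quantified by HTRF (cAMP-d2/anti-cAMP-cryptate, 1 h); 15 concentrations in triplicate.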

[8] = qHTS assay to identify small molecule agonists of the estrogen receptor alpha (ER-alpha) signaling pathway in the presence of an antagonist - cell viability counter screen (AID 1259386);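 note: series mostly up to about 92 µM; cells exposed to compounds for 22 h at 37 °C before the viability read; nearly all actives have a fitted effect of over 30% in size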
How it was run: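 In this counter screen, compound effects on VM7Luc4E2 viability were tested in the presence of the antagonist ICI-182,780 at 10.0nM final. Compounds were dosed at 15 concentrations, exposure lasted 22hr, and the CellTiter-Fluor signal was read.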

[9] = target: Progesterone receptor (Homo sapiens) (UniProt P06401); experiment: qHTS assay to identify small molecule agonists of the progesterone receptor (PR) signaling pathway (AID 1346784; calls by dose curve; note: nearly all actives have a fitted effect of over 30% in size)
How it was run: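 PR-UAS-bla HEK 293T cells carrying a UAS-driven beta-lactamase reporter were seeded in medium with 2% charcoal-stripped FBS, preincubated 6 hr at 37C, then exposed to compounds in DMSO for 16 hr; agonism was read by LiveBLAzer B/G FRET fluorescence.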

[10] = target: Progesterone receptor (Homo sapiens) (UniProt P06401); experiment: qHTS assay to identify small molecule antagonists of the progesterone receptor (PR) signaling pathway (AID 1346795; active = well fitted inhibition curve with a large enough effect in the signal ratio in the repeat runs, not every such curve was filed as active; the % refers to the signal ratio)
How it was run: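 PR-UAS-bla HEK293T cells carrying a UAS-driven beta-lactamase reporter were plated in medium with 2% charcoal-stripped FBS and rested 6 hr at 37C. Compounds were added with 1 nM R5020 (final) for 16 hr, then FRET substrate loaded 2 hr at room temperature.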

[11] = qHTS assay to identify small molecule antagonists of the progesterone receptor (PR) signaling pathway - cell viability counter screen (AID 1346798); note: series mostly up to about 92 µM; nearly all actives have a fitted effect of over 50% in size
How it was run: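 PR-UAS-bla HEK293T cells in medium with 2% charcoal-stripped FBS were treated with compounds plus R5020 for 16 hr at 37C. Cell viability was then read by CellTiter-Glo luminescence after 30 min at room temperature in the same wells.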

[12] = qHTS assay to identify small molecule agonists of the progesterone receptor (PR) signaling pathway - cell viability counter screen (AID 1346799; calls by dose curve; note: nearly all actives have a fitted effect of over 45% in size)
How it was run: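 PR-UAS-bla HEK293T cells, 3,000 per well in medium with 2% charcoal-stripped FBS, were preincubated 6 hr at 37C, then exposed to compounds for 16 hr; viability was read as CellTiter-Glo luminescence after 30 min at room temperature.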

[13] = qHTS assay to identify small molecule antagonists of the TGF-beta/Smad signaling pathway - cell viability counter screen (AID 1346824); note: nearly all actives have a fitted effect of over 50% in size
How it was run: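 SBE-bla HEK 293T cells, incubated overnight, then compound plus 0.25 ng/mL TGF-beta1 (stock added) for 5 hr at 37 C. Viability was read in the same wells by CellTiter-Glo luminescence after 30 min at room temperature.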

[14] = qHTS assay to identify small molecule agonists of the TGF-beta/Smad signaling pathway - cell viability counter screen (AID 1346829); note: top concentration of the series differs between compounds; nearly all actives have a fitted effect of over 45% in size
How it was run: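 HEK 293T SBE-bla line, 5 hr compound exposure at 37 C, multiplexed CellTiter-Glo viability read by luminescence.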

[15] = target: Thyrotropin-releasing hormone receptor (Homo sapiens) (UniProt P34981); experiment: qHTS assay to identify small molecule antagonists of the thyrotropin-releasing hormone receptor (TRHR) signaling pathway (AID 1346877; active = well fitted inhibition curve with a large enough effect in the repeat runs, not every such curve was filed as active; note: series mostly up to about 51 µM)
How it was run: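 Kinetic fluorescence (3 min, 1 s resolution) following stimulation with TRH at 1 nM final; HEK293 cells bearing human TRHR; 5 min compound preincubation at RT; concentration-response over 15 points, triplicates.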

[16] = target: Estrogen receptor (Homo sapiens) (UniProt P03372); experiment: qHTS assay to identify small molecule agonists of the estrogen receptor alpha (ER-alpha) signaling pathway in the presence of an antagonist (AID 1259383; calls by dose curve; note: top concentration of the series differs between compounds; nearly all actives have a fitted effect of over 15% in size)
How it was run: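 Readout was ERE-driven luciferase luminescence in VM7Luc4E2 cells, which express full-length ER-alpha endogenously. Compounds were tested at 15 concentrations for 22hr alongside 10.0nM ICI-182,780 (final concentration).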

[17] = qHTS assay to identify small molecule agonists of the TGF-beta/Smad signaling pathway (AID 1346859; active = well fitted activation curve with a large enough effect in the signal ratio in the repeat runs, not every such curve was filed as active; the % refers to the signal ratio; note: series mostly up to about 77 µM)
How it was run: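 HEK 293T cells stably carrying a beta-lactamase reporter driven by the Smad binding element were seeded overnight, exposed to DMSO-dissolved compounds for 5 hr at 37 C, 5% CO2, then loaded with FRET substrate for 2 hr at room temperature.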

[18] = qHTS assay to identify small molecule agonists or antagonists of the thyroid stimulating hormone receptor (TSHR) signaling pathway - wild type cell line counter screen (AID 1259384; calls by dose curve)
How it was run: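 Wild-type Hek293 cells, 800/well, 18 h at 37C, then compound with Ro20-1724 for 30 min RT. cAMP by HTRF (cAMP-d2/anti-cAMP cryptate), 1 h RT, fluorescence read. 15 concentrations, triplicates.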

[19] = target: Androgen receptor (Homo sapiens) (UniProt P10275); experiment: qHTS assay to identify small molecule agonists of the androgen receptor (AR) signaling pathway in the presence of an antagonist (AID 1259381; calls by dose curve; note: nearly all actives have a fitted effect of over 15% in size)
How it was run: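 Reporter-gene luminescence from MDA-kb2 cells exposed 16hr at 37C (0% CO2) to 15-point compound titrations with 3.0uM final nilutamide as AR antagonist.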

[20] = target: Estrogen receptor beta (Homo sapiens) (UniProt Q92731); experiment: qHTS assay to identify small molecule antagonists of the estrogen receptor beta (ER-beta) signaling pathway (AID 1259378; active = well fitted inhibition curve with a large enough effect in the signal ratio in the repeat runs, not every such curve was filed as active; the % refers to the signal ratio)
How it was run: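 ER-beta-UAS-bla HEK293T cells in 2% charcoal-stripped FBS medium treated with compound plus 1nM final 17-beta-estradiol for 16 hr at 37C. Beta-lactamase reporter read by FRET substrate fluorescence after 2 hours at room temperature.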
% is set by controls: 0 for no effect and ±100 for the full control effect.

Estrogen receptor beta (Homo sapiens), sequence (Q92731 whole entry, looked up): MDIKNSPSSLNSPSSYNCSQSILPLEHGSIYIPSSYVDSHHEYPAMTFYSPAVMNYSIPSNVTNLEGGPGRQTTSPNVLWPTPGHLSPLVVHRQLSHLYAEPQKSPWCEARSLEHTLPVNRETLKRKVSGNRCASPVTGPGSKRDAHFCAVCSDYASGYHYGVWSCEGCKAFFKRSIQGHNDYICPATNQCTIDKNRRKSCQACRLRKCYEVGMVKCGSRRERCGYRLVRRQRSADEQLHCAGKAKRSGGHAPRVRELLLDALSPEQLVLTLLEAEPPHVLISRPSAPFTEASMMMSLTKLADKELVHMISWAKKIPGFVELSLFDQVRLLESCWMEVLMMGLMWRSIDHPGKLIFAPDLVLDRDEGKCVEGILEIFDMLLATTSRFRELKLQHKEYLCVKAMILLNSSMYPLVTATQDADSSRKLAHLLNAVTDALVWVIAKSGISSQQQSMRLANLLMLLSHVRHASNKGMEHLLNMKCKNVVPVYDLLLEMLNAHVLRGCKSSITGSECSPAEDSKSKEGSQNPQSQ
Thyrotropin receptor (Homo sapiens), sequence (P16473 whole entry, looked up): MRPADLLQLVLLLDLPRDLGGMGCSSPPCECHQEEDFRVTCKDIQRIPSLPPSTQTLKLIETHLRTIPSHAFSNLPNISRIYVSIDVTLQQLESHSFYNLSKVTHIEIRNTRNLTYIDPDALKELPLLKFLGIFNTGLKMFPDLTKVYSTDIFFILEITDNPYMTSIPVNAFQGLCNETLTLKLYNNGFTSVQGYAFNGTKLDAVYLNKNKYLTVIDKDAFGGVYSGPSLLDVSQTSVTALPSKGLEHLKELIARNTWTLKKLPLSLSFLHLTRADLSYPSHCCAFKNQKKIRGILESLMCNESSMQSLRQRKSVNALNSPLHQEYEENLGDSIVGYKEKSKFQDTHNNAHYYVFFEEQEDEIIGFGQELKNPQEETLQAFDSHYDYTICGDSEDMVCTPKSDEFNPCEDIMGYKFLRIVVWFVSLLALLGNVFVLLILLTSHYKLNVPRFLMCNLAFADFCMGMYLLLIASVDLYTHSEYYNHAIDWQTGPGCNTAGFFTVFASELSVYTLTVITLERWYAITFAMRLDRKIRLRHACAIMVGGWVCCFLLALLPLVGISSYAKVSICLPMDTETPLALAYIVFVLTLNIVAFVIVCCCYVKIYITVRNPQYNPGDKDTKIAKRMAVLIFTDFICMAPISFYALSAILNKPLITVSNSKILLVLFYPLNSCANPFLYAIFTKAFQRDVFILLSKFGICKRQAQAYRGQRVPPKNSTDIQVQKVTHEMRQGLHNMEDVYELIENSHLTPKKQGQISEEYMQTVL
Progesterone receptor (Homo sapiens), sequence (P06401 whole entry, looked up): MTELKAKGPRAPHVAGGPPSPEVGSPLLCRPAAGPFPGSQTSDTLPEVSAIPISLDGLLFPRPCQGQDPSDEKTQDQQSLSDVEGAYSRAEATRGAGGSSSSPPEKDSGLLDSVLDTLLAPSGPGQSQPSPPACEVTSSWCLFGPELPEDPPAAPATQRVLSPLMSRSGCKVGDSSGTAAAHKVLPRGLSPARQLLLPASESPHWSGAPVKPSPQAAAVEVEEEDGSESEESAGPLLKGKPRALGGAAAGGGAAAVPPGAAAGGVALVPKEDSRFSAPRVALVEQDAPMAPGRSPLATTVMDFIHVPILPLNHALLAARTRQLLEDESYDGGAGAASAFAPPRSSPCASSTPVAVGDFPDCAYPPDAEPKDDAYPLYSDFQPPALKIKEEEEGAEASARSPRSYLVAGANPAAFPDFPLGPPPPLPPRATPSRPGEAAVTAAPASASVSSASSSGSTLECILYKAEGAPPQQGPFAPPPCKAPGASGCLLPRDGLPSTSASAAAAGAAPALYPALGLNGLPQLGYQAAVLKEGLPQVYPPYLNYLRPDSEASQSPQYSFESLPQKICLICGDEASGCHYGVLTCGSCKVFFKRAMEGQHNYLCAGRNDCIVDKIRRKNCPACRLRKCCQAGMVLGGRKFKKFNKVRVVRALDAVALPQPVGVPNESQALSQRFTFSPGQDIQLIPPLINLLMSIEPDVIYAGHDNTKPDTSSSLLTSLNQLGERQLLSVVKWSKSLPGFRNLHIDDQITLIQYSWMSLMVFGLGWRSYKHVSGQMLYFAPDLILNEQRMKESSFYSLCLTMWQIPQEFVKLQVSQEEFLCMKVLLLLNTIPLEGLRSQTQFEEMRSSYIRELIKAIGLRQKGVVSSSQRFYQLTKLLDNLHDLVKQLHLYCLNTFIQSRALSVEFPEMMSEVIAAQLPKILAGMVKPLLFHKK
Thyrotropin-releasing hormone receptor (Homo sapiens), sequence (P34981 whole entry, looked up): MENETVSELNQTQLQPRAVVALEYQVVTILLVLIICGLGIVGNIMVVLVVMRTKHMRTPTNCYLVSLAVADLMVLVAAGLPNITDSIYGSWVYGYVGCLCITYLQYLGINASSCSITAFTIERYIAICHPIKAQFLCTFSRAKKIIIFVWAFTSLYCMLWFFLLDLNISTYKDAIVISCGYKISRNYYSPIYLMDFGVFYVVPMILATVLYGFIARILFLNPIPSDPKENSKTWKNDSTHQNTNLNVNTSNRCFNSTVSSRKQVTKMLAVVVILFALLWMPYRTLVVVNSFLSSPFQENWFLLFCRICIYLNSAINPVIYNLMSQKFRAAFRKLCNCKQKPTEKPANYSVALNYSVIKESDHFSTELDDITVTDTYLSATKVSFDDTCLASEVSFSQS
Estrogen receptor (Homo sapiens), sequence (P03372 whole entry, looked up): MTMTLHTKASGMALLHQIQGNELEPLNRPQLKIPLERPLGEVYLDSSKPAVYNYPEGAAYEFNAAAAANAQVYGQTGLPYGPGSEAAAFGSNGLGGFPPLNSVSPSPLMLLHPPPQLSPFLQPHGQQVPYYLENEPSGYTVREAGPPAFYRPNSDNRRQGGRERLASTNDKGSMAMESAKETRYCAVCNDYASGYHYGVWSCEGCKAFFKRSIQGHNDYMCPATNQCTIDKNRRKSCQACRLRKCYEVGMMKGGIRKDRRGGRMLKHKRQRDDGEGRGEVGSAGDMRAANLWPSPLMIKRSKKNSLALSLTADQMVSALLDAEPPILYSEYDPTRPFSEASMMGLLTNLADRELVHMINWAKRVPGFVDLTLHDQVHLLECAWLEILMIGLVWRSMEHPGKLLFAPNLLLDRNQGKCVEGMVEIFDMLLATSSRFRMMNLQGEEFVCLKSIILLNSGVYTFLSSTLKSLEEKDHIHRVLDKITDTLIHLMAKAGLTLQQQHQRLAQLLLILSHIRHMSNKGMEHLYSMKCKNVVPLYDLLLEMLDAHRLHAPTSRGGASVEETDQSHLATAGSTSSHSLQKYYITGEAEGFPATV
Androgen receptor (Homo sapiens), sequence (P10275 whole entry, looked up): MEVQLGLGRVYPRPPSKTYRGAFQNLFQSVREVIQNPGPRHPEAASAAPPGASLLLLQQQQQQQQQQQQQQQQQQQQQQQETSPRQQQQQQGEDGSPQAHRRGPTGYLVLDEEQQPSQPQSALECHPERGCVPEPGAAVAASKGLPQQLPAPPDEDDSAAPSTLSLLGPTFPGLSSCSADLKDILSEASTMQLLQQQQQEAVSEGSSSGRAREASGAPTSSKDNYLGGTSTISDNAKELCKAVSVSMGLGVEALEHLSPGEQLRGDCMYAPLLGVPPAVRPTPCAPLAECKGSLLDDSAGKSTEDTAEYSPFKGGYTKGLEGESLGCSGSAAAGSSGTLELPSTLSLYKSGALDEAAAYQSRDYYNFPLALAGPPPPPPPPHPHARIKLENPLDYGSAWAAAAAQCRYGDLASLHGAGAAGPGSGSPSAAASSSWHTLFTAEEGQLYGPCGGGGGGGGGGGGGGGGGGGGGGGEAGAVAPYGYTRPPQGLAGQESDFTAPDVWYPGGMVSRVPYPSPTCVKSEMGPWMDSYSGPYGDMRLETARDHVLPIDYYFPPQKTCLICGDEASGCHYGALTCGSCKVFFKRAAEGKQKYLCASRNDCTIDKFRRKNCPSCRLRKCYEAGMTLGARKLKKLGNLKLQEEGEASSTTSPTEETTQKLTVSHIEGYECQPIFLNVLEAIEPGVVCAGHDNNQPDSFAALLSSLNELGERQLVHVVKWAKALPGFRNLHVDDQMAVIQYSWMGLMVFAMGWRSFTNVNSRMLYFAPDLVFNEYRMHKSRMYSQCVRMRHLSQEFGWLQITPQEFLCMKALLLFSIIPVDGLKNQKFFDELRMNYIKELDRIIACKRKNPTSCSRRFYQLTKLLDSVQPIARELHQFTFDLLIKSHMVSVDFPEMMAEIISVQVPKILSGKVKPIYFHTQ

COC(=O)CCc1ccc(OCC(O)CNC(C)C)cc1 (centres undefined)
inactive: outcome [1] | Potency [2] | Potency [3] | Potency [4] | Potency [5] | outcome [6] | outcome [7] | Potency [8] | Potency [9] | Potency [10] | Potency [11] | Potency [12] | outcome [13] | outcome [14] | outcome [15]

C=C(C)C(=O)OCC(C)(C)COC(=O)C(=C)C
inactive: outcome [1] | Potency [2] | Potency [3] | Potency [4] | Potency [5] | outcome [6] | outcome [16] | Potency [9] | Potency [10] | Potency [11] | Potency [12] | outcome [14] | outcome [17] | outcome [15]

CCCCOCCOC(=O)COc1nc(Cl)c(Cl)cc1Cl
inactive: outcome [1] | Potency [2] | Potency [4] | Potency [5] | outcome [6] | outcome [16] | outcome [18] | outcome [7] | Potency [8] | Potency [9] | Potency [10] | Potency [11] | Potency [12] | outcome [13] | outcome [14] | outcome [17] | outcome [15]

CCCCCOC(=O)CCC
inactive: outcome [1] | Potency [2] | Potency [3] | Potency [4] | Potency [5] | outcome [6] | Potency [8] | Potency [9] | Potency [11] | Potency [12] | outcome [13] | outcome [14] | outcome [17]

Cc1[nH]cnc1-c1ccc(Cl)cc1
inactive: outcome [1] | Potency [2] | Potency [4] | Potency [5] | Potency [19] | outcome [6] | outcome [16] | outcome [18] | outcome [7] | Potency [8] | Potency [9] | Potency [11] | outcome [13] | outcome [14] | outcome [17] | outcome [15]

Cc1ccc(S(=O)(=O)O)c(C)c1
inactive: outcome [1] | Potency [2] | Potency [4] | Potency [5] | outcome [6] | outcome [16] | outcome [18] | outcome [7] | Potency [8] | Potency [9] | Potency [10] | Potency [11] | outcome [13] | outcome [14] | outcome [17] | outcome [15]

Cc1ccc2ccc(Cl)cc2n1
inactive: outcome [1] | Potency [2] | Potency [4] | Potency [5] | Potency [19] | outcome [16] | outcome [18] | outcome [7] | Potency [8] | Potency [9] | Potency [10] | Potency [11] | Potency [12] | outcome [13] | outcome [14] | outcome [17]

O=S(O)(O)=S
inactive: activity change [1] -0.163% [at 8.39 µM] | activity change, negative = inhibition [2] 0.751% [at 8.39 µM] | activity, negative = inhibition [20] 6.44% [at 8.39 µM] | activity change, negative = cytotoxicity [4] 1.18% [at 8.39 µM] | activity change, negative = cytotoxicity [5] -9.09% [at 8.39 µM] | activation [16] 0.31% [at 8.39 µM] | cAMP activity change [18] 0.958% [at 8.39 µM] | activity change, negative = inhibition [7] 2.15% [at 8.39 µM] | activity change, negative = cytotoxicity [8] 1.38% [at 8.39 µM] | activation [9] -0.0718% [at 8.39 µM] | activity change, negative = inhibition [10] 2.55% [at 8.39 µM] | activity change, negative = cytotoxicity [11] 5.98% [at 8.39 µM] | activity change, negative = cytotoxicity [12] -1.49% [at 8.39 µM] | viability change, negative = cytotoxic [13] -0.132% [at 6.97 µM] | activity change, negative = cytotoxicity [14] 1.63% [at 6.97 µM] | activation [17] 3.3% [at 6.97 µM] | activity, negative = inhibition [15] 1.85% [at 4.65 µM]
